A number with no mark means an inactive call. Results filed as inconclusive are left out. Entries that show only a call come without a potency. Active and inactive are the calls of the source. Unless noted, calls follow the shape of the dose curve; as a rule, active = well fitted curve in the direction sought with a large enough effect; inconclusive = small, poorly fitted or top-dose-only effect, or another doubt; inactive = no such curve, though single readings can be large; an effect the other way counts as inactive or inconclusive.
Assays:
[1] = AP1 Signaling Pathway (AID 357; active = well fitted curve in either direction with a large enough effect, not every such curve was filed as active;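 also: ME-180 reporter cells stimulated with EGF at its EC50 level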)
Summary of the method: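 Read-out was the 460nm/530nm emission ratio (excitation 405nm) after CCF4 loading for 2.5 hours at room temperature. Cells carried an AP-1-driven beta-lactamase reporter, were stimulated with EC50 EGF plus compound for 5 hours, and AC50 values came from titrations.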

[2] = target: Cytochrome P450 1A2 (Homo sapiens) (UniProt P05177); assay: p450-cyp1a2 (AID 410; calls by dose curve; also: potency is read from the fitted curve at half-maximal effect)
Summary of the method: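 20nM CYP1A2 with 100uM Luciferin-ME (at Km) in 100mM KPO4; compound preincubated 10 min, NADPH regeneration added, 60 min at room temperature. Luciferin quantified by luminescence after detection reagent; normalized to 57 uM furafylline.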

[3] = NFAT Signaling Pathway (AID 444; active = well fitted curve in either direction with a large enough effect, not every such curve was filed as active;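 also: carbachol stimulus at about its EC50 of 1 µM final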); details: Jurkat NFAT-bla M1, carbachol, beta-lactamase ratio, 5 h; at 38 µM (top of the series)
Summary of the method: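 Jurkat cells with NFAT-driven β-lactamase reporter and co-expressed M1 receptor, stimulated with carbachol (final 1 uM, ~EC50), compound titration, 5 h at 37 °C. CCF4 loaded 1 h at RT; 460/530 nm ratio gave %activity and AC50.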

[4] = Stat Signaling Pathway (AID 446; active = well fitted curve in either direction with a large enough effect, not every such curve was filed as active;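 also: ME-180 cervical cancer cells given 40 pM IL-6 alongside compound; SIE-controlled beta-lactamase reporter measured as 460/530 nm FRET emission ratio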)
Summary of the method: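 IL-6/STAT signaling read in ME-180 cells via an SIE beta-lactamase reporter. Stimulus was 40 pM IL-6 (its AC50) for 5 hrs, so both activation and inhibition register.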

[5] = target: Glucocorticoid receptor (Homo sapiens) (UniProt P04150); assay: GR-GFP Redistribution (AID 450;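 active = compounds whose dose series gives a full or clear partial fitted curve of increased nuclear translocation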; also: potency is read from the fitted curve at half-maximal effect); details: U2OS GR-GFP nuclear translocation, laser cytometry, 2 h
[6] = target: Glucocorticoid receptor (Homo sapiens) (UniProt P04150); assay: GR-EFC Redistribution (AID 451; calls by dose curve; also: potency is read from the fitted curve at half-maximal effect); details: CHO-K1 GR-EFC translocation, beta-gal luminescence, 2 h
Summary of the method: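 CHO-K1 cells expressing nuclear EA and GR-ED fragments of b-gal; compounds titrated up to 46 uM final, 2 h at 37 C. GR nuclear translocation read as complemented b-gal luminescence after 1 h RT detection.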

[7] = target: Mitogen-activated protein kinase 10 (Mus musculus) (UniProt Q61831); assay: JNK3 AlphaScreen Assay (AID 530; active = well fitted curve in either direction with a large enough effect, not every such curve was filed as active;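 also: kinase came from lysate of stimulated human HepG2 cells; signal reports phosphorylation of biotinylated GST-cJun 1-79 at Ser73 with 10 µM ATP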)
Summary of the method: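 Pre-activated (IL-1β/TNFα) JNK3 in HepG2 lysates phosphorylates biotin-GST-cJun(1-79), 10 uM ATP; anti-phospho-cJun(Ser73) AlphaScreen read at room temperature, pH 7.6 Tris buffer. Compounds pre-incubated 15 min as titrations.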

[8] = target: 3',5'-cyclic-AMP phosphodiesterase 4B (Homo sapiens) (UniProt Q07343); assay: qHTS Assay for Inhibitors of PDE-IV (AID 607; active = well fitted activation curve with a large enough effect in the main read-out, with a control signal flat, not every such curve was filed as active)
Summary of the method: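 Live HEK293 cells with a modified cyclic nucleotide-gated (CNG) channel report intracellular cAMP via membrane-potential dye fluorescence (ex 535/em 590 nm). Endogenous PDE-IV was targeted. Compounds were tested at up to 22.9 uM final; RO 20-1724 100 uM served as control.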

[9] = target: Guanine nucleotide-binding protein G(i) subunit alpha-1 (Homo sapiens) (UniProt P63096); assay: qHTS Assay for Inhibitors of RGS12 GoLoco Motif Activity (Green Fluorophore) (AID 879);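 also: negative values mean loss of peptide binding seen as reduced polarization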
Summary of the method: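 Fluorescence polarization assay: 50 nM Gαi1 with 10 nM FITC-labeled RGS12 GoLoco peptide in 10 mM Tris pH 7.5, 150 mM NaCl, 0.1 mM GDP, 0.05% NP40, 10 min at room temperature with compound.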

[10] = target: Cytochrome P450 3A4 (Homo sapiens) (UniProt P08684); assay: qHTS Assay for Inhibitors and Substrates of Cytochrome P450 3A4 (AID 884); also: nearly all actives have a fitted effect of over 50% in size
Summary of the method: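 20 nM human CYP3A4 with 25 uM Luciferin-PPXE (at KM) in 200 mM KPO4, preincubated 10 min with compound; NADPH regeneration started a 60 min RT reaction. Luciferin detected by luminescence, normalized to 57 uM ketoconazole as full inhibition.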

[11] = target: Cytochrome P450 3A4 (Homo sapiens) (UniProt P08684); assay: qHTS Assay for Activators of Cytochrome P450 3A4 (AID 885); also: potency is read from the fitted curve at half-maximal effect; nearly all actives have a fitted effect of over 65% in size
Summary of the method: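 Quantitative HTS format: compounds preincubated with 20nM human CYP3A4 and Luciferin-PPXE substrate at KM, reaction started by NADPH regeneration, stopped after 60 min, luciferase luminescence read 20 min later.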

[12] = qHTS Assay for Identification of Small Molecule Antagonists for NFkB Signaling Pathway (AID 895; active = well fitted inhibition curve with a large enough effect in the signal ratio, with a control signal flat, not every such curve was filed as active; the % refers to the signal ratio)
Summary of the method: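 ME-180 NFkB-bla cells (beta-lactamase under NFkB response element), plated overnight, treated with compound then 10 pM TNF alpha (about EC50) for 5 hrs at 37 C. LiveBLAzer FRET read at 460/530 nm emission, 405 nm excitation.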

[13] = target: Cytochrome P450 2C19 (Homo sapiens) (UniProt P33261); assay: qHTS Assay for Inhibitors and Substrates of Cytochrome P450 2C19 (AID 899); also: potency is read from the fitted curve at half-maximal effect; nearly all actives have a fitted effect of over 60% in size
Summary of the method: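 Signal comes from luciferase acting on luciferin released by CYP2C19-mediated hydroxylation of Luciferin-H EGE, 10uM (KM). Assay mix: 5nM enzyme, 50mM KPO4; 60 min at 37C with NADPH regeneration. Data normalized against 57uM ketoconazole.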

[14] = qHTS Assay for Identification of Small Molecule Agonists for Thrombopoietin (TPO) Signaling Pathway (AID 917)
Summary of the method: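 IL-3-dependent murine pro-B Ba/F3 cells, stably transfected with human TPO receptor and GpIIb-promoter luciferase, are incubated 24 hrs at 37 C with test compound and 26 pM TPO; luciferase signal is read after 10 min at room temperature.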

[15] = target: Muscarinic acetylcholine receptor M1 (Rattus norvegicus) (UniProt P08482); assay: qHTS Assay for Antagonists of Acetylcholine Muscarinic M1 Receptor: Kinetic Measurement of Intracellular Calcium Response (AID 943); also: nearly all actives have a fitted effect of over 75% in size
Summary of the method: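 CHO cells expressing rat M1 receptor, Fluo-4 loaded, preincubated 10 min with compound, then stimulated with EC80 carbachol (100 nM final). Kinetic calcium fluorescence over 4 min; response taken as peak over basal signal.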

[16] = target: Muscarinic acetylcholine receptor M1 (Rattus norvegicus) (UniProt P08482); assay: qHTS Assay for Antagonists of Acetylcholine Muscarinic M1 Receptor: Measurement of IP-One Response (AID 944); also: nearly all actives have a fitted effect of over 75% in size
Summary of the method: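 CHO cells stably expressing rat M1, pretreated 10 min with compound, then stimulated 30 min with carbachol at EC80 (200 nM) in LiCl-containing buffer pH 7.4; IP1 accumulation read by HTRF competition (665/620 nm).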

[17] = target: Pyruvate kinase PKM (Homo sapiens) (UniProt P14618); assay: qHTS Assay for Activators of Human Muscle Pyruvate Kinase (AID 954; active = well fitted curve in the direction sought with a large enough effect, not every such curve was filed as active)
Summary of the method: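 Enzyme was run at intermediate activity so both inhibitors and activators could be detected. ATP formed from ADP and PEP by 0.1 nM human PKM2 during a 1 h room-temperature incubation was quantified by coupled luciferase luminescence.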

[18] = target: Alpha-galactosidase (Coffea arabica) (UniProt Q42656); assay: Counterscreen for Glucocerebrosidase Inhibitors: qHTS Assay for Coffee Bean alpha-Galactosidase at pH 4.5 (AID 957)
Summary of the method: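 Coffee bean enzyme (2 nM) with 80 uM 4-methylumbelliferyl alpha-D-galactopyranoside in 50 mM citric acid, 0.005% Tween-20, pH 4.5, 20 min at room temperature; compounds 0.7 nM–77 uM. Stopped at pH 10, fluorescence 365/440 nm; AC50 from Hill fits.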

[19] = target: Pyruvate kinase (Leishmania mexicana) (UniProt Q27686); assay: qHTS Validation Assay for Activators of Leishmania Mexicana Pyruvate Kinase (AID 959)
Summary of the method: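 Eight-point qHTS titrations; enzyme 0.2 nM LmPYK (E451W mutant); substrates 0.5 mM PEP, 0.1 mM ADP; 7 mM MgCl2; 1 h room temperature; PKLight luminescence normalized to neutral control.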

[20] = target: Alpha-galactosidase A (Homo sapiens) (UniProt P06280); assay: Counterscreen for Glucocerebrosidase Inhibitors: qHTS Assay for Human alpha-Galactosidase at pH 4.5 (AID 992)
Summary of the method: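 Read-out is 4-methylumbelliferone fluorescence (365 nm excitation, 440 nm emission) after a pH 10 NaOH/glycine stop. Reactions held 2 nM enzyme and 80 uM substrate at pH 4.5 for 20 min at room temperature.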

[21] = target: alpha-glucosidase (Oryza sativa, rice) (UniProt Q653V4); assay: Counterscreen for Glucocerebrosidase Inhibitors: qHTS Assay for Rice alpha-Glucosidase at pH 5.0 (AID 997)
Summary of the method: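 Rice alpha-glucosidase (4 nM final) with 400 uM 4-methylumbelliferyl-alpha-D-glucopyranoside in citrate buffer pH 5.0, 20 min at room temperature, stopped at pH 10; fluorescence 365/440 nm, compounds 0.7 nM–77 uM, AC50 from Hill fits.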

[22] = target: Alpha-galactosidase (Coffea arabica) (UniProt Q42656); assay: Counterscreen for Glucocerebrosidase Inhibitors: qHTS Assay for Coffee Bean alpha-Galactosidase at pH 5.9 (AID 998)
Summary of the method: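 Green coffee bean enzyme (2 nM) with 4-methylumbelliferyl alpha-D-galactopyranoside (80 uM) in 50 mM citric acid, 0.005% Tween-20, pH 5.9, 20 min at room temperature; compounds 0.7 nM–77 uM. Stopped at pH 10, fluorescence Ex365/Em440; Hill-fit AC50.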

[23] = target: DNA repair nuclease/redox regulator APEX1 (Homo sapiens) (UniProt P27695); assay: qHTS Validation Assay for Inhibitors of the Human Apurinic/apyrimidinic Endonuclease 1 (APE1) (AID 1705;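 also: TAMRA fluorescence gain over two minutes as APE1 cuts a quenched THF abasic duplex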)
Summary of the method: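 Substrate: 50 nM final fluorophore/quencher THF-abasic duplex. Enzyme preincubated with compounds 15 min, RT. Progress derived from fluorescence difference, third minus first kinetic read.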

[24] = Counterscreen for APE1 Inhibitors: Fluorescent Dye Displacement Validation Assay (AID 1707)
Summary of the method: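 ThO 250 nM + dsDNA 50 nM (THF abasic site, 5'-TAMRA), Tris-HCl pH7.5/50mM NaCl/2 mM MgCl2/0.01% Tween-20; compounds pin-transferred; ex 480/em 540 nm endpoint. Neutral = no compound; no-DNA ThO wells = negative control.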

Alpha-galactosidase (Coffea arabica), sequence (Q42656 whole entry, looked up): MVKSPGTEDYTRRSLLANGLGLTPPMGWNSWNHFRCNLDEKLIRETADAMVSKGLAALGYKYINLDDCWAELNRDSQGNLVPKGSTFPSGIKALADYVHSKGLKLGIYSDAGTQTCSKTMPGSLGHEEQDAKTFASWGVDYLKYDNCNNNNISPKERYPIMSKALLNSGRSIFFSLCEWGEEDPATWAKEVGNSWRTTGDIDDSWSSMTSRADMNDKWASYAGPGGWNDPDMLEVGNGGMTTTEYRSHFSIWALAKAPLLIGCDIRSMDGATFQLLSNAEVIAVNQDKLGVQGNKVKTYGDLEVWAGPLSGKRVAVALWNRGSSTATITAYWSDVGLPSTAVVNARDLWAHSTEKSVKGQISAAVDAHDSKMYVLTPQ
Glucocorticoid receptor (Homo sapiens), sequence (P04150 whole entry, looked up, the tested form may be a part): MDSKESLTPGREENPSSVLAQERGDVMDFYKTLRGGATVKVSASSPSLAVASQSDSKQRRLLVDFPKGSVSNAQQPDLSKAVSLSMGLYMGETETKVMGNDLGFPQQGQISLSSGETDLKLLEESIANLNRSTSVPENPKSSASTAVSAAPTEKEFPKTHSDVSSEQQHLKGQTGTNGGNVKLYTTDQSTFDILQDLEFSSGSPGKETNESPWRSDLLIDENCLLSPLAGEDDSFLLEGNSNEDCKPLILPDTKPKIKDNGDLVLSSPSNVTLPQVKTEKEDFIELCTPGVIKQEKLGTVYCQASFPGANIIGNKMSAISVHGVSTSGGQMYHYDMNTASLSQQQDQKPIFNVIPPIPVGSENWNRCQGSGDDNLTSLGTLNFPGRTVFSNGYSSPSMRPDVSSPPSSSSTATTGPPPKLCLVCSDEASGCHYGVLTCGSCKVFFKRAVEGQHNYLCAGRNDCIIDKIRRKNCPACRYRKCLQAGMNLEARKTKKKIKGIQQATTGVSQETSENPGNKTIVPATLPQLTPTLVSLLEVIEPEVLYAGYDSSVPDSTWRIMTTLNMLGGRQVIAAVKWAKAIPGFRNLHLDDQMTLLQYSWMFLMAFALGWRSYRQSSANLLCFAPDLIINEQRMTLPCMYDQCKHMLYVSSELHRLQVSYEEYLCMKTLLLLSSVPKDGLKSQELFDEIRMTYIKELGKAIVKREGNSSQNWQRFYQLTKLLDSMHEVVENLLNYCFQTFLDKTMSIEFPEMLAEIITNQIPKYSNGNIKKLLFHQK
Cytochrome P450 3A4 (Homo sapiens), sequence (P08684 whole entry, looked up): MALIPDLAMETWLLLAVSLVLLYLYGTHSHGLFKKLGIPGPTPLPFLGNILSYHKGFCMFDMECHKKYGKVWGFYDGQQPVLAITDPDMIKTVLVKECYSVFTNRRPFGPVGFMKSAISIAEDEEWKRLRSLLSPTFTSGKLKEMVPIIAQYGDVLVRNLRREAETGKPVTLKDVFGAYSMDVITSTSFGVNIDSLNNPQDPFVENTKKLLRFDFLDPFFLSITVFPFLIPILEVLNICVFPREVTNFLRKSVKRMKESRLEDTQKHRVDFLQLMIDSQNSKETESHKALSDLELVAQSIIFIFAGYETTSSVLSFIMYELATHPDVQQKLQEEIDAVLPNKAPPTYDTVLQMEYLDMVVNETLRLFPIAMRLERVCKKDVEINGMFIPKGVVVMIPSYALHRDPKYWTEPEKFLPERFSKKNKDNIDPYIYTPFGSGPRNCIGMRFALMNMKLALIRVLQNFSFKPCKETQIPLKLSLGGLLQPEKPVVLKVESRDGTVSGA
Muscarinic acetylcholine receptor M1 (Rattus norvegicus), sequence (P08482 whole entry, looked up): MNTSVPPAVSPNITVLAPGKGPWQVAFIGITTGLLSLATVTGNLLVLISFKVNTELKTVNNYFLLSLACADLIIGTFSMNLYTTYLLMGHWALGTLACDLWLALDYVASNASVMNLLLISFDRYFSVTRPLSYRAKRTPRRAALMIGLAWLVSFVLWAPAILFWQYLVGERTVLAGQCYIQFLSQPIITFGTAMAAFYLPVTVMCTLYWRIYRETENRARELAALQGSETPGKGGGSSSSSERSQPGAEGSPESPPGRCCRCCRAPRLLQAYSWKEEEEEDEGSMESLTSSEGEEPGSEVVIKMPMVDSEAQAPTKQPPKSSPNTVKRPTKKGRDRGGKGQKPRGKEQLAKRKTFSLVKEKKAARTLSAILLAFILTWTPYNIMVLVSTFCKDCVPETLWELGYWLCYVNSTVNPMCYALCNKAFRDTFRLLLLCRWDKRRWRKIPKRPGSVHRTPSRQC
Cytochrome P450 1A2 (Homo sapiens), sequence (P05177 whole entry, looked up): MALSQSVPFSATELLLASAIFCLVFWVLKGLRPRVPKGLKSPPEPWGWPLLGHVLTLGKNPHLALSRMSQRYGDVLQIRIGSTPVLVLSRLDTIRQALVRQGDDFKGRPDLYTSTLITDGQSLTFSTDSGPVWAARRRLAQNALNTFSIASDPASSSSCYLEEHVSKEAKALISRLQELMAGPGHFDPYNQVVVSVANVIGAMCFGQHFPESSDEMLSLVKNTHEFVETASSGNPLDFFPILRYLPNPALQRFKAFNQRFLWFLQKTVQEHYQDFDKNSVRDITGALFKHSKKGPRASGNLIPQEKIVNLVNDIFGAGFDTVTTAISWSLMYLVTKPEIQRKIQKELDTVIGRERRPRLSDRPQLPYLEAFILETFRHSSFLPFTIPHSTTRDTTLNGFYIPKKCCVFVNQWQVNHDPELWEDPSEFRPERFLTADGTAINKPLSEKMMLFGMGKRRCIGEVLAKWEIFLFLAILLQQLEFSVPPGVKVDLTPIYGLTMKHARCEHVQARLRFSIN
3',5'-cyclic-AMP phosphodiesterase 4B (Homo sapiens), sequence (Q07343 whole entry, looked up): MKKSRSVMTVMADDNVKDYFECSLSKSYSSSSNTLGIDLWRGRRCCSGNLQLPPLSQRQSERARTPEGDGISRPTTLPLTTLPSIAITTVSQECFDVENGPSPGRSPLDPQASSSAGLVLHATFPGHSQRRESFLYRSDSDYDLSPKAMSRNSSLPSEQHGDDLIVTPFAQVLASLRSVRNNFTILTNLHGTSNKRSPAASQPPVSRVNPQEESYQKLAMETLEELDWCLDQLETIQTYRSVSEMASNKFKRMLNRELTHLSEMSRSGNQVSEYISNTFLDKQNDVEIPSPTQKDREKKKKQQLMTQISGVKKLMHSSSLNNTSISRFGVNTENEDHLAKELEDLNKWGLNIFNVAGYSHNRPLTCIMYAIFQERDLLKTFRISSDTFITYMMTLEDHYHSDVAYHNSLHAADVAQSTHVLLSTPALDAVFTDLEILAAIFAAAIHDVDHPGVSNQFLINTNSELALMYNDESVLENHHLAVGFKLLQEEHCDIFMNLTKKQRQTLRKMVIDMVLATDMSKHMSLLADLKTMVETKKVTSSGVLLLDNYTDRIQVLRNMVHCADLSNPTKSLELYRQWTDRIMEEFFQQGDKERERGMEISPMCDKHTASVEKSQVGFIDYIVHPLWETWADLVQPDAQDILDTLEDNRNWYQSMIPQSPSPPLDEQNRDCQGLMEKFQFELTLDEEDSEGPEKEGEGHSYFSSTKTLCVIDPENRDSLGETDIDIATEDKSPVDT
Cytochrome P450 2C19 (Homo sapiens), sequence (P33261 whole entry, looked up): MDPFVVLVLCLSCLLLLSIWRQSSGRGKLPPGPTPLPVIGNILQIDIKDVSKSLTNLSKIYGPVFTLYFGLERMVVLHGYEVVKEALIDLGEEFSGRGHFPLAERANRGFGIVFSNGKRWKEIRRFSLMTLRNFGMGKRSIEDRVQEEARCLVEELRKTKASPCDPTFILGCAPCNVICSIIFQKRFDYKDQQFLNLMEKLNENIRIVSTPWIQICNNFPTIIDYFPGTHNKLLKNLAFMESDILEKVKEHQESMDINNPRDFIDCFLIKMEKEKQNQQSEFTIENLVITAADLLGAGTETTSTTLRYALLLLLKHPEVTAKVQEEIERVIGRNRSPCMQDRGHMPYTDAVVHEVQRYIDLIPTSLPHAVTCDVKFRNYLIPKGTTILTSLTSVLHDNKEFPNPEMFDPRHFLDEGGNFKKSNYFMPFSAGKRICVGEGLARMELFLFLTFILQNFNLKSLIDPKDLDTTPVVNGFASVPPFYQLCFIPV
Guanine nucleotide-binding protein G(i) subunit alpha-1 (Homo sapiens), sequence (P63096 whole entry, looked up): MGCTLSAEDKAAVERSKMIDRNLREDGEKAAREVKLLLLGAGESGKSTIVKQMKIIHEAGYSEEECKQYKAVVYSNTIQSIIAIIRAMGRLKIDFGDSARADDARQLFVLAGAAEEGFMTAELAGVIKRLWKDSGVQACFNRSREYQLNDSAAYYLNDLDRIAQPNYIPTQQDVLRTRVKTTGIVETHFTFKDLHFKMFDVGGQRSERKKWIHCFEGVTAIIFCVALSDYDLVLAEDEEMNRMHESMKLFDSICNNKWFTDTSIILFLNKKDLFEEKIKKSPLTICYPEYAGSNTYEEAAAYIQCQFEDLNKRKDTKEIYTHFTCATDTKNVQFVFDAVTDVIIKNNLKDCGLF
Pyruvate kinase (Leishmania mexicana), sequence (Q27686 2-499 E452W): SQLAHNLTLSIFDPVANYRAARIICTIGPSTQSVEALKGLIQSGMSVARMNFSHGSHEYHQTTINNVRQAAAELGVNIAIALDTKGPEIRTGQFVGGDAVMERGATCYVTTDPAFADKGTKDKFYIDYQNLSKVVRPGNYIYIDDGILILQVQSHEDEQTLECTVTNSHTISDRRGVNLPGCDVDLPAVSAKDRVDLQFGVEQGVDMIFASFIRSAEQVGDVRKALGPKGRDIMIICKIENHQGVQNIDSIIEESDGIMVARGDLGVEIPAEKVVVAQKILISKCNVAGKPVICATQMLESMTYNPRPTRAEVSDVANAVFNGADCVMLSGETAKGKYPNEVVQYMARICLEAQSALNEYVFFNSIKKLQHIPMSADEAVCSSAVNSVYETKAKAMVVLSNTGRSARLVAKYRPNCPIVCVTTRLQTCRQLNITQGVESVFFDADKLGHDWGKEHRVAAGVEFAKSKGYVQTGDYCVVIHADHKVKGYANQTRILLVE

COC(=O)c1cc2c(cn1)[nH]c1ccccc12
outcome [1]: inactive
Potency [2]: 0.631 µM (active)
activity change, negative = inhibition [3]: -0.308%
outcome [4]: inactive
Potency [5]: > 46 µM
Potency [6]: > 46 µM
outcome [7]: inactive
Potency [8]: inactive
outcome [9]: inactive
Potency [10]: inactive
Potency [11]: 15.8 µM (active)
Potency [12]: inactive
Potency [13]: 3.98 µM (active)
outcome [14]: inactive
Potency [15]: inactive
Potency [16]: inactive
outcome [17]: inactive
outcome [18]: inactive
Potency [19]: inactive
outcome [20]: inactive
outcome [21]: inactive
outcome [22]: inactive
Potency [23]: inactive
Potency [24]: inactive
